# Assay results taken from the supplement of paper PMC11732987, “Enantioselective OTUD7B fragment discovery through chemoproteomics screening and high-throughput optimisation” (Communications Chemistry, 2025).
# Values without a mark were called inactive.
# Legend:
# Assay in all cases: log2 ratio of Biotin-Ahx-Ub-VS probe labelling (fragment/DMSO); higher = less target engagement (more negative = stronger competition), active = hit call of the paper (q ≤ 0.05, log2 ratio ≤ -1)
# Details in all cases: compound concentration: 200 uM; treatment time: 3 h
# OTUD6B = target: T1, OTUD6B (UniProt Q8N6M0)
# T1 sequence (whole entry): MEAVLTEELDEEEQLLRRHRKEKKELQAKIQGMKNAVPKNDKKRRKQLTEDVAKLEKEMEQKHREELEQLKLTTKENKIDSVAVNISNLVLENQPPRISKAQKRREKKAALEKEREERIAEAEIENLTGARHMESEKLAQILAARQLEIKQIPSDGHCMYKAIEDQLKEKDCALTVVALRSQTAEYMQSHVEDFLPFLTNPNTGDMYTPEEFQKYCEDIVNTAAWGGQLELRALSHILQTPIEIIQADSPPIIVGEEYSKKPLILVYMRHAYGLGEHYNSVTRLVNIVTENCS
# How it was run: (§1)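 HEK293T lysate, 495 µg per sample in Tris/CHAPS/IGEPAL buffer with protease inhibitors, was treated in triplicate with fragment at 200 µM or vehicle for 3 h and then with Biotin-Ahx-Ub-VS at 0.5 µM final for 1 h. Labelled DUBs were NeutrAvidin-enriched, digested with LysC and trypsin, and run by diaPASEF LC-MS/MS. Spectronaut label-free quantities were global-median-normalised, and values are average log2 fragment/vehicle ratios by unpaired t-test on proteins with ≥2 unique peptides.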
# OTUD7B = target: T2, OTUD7B (UniProt Q6GQQ9)
# T2 sequence (whole entry): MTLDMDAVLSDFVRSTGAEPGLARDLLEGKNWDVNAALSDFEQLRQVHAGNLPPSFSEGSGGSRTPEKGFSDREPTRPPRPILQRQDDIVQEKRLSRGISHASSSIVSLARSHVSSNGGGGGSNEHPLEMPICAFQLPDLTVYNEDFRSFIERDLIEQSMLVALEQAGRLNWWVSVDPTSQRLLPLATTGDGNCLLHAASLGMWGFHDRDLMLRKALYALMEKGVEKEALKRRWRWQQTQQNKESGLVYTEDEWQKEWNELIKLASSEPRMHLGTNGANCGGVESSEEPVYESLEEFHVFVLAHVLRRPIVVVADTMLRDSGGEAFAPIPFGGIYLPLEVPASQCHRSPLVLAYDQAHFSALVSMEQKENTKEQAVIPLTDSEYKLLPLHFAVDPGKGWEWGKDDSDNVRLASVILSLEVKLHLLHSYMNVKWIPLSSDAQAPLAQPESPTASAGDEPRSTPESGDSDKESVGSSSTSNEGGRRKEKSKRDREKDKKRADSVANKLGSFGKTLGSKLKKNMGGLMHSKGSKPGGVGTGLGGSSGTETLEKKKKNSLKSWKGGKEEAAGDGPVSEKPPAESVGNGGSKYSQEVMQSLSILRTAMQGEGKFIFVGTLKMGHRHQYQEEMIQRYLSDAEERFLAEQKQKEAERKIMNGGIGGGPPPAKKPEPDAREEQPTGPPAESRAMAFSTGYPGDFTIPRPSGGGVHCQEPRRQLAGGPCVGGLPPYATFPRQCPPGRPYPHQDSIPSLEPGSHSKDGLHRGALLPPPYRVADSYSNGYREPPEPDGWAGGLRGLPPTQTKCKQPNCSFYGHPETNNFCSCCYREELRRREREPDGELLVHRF
# How it was run: as §1
# PRPF8 = PRPF8 (UniProt Q6P2Q9)
# How it was run: as §1
# PSMD7 = target: T3, PSMD7 (UniProt P51665)
# T3 sequence (whole entry): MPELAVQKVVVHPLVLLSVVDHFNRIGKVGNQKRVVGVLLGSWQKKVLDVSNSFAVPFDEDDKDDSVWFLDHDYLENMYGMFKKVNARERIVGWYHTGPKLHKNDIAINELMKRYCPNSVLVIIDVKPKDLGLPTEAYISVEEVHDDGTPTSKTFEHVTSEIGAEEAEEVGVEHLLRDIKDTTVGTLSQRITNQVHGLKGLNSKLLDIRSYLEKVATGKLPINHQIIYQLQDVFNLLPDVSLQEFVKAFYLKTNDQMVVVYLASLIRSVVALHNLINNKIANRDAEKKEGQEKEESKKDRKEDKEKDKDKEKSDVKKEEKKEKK
# How it was run: as §1
# UCHL1 = UCHL1 (UniProt P09936)
# Sequence of UCHL1 (P09936 whole entry, looked up): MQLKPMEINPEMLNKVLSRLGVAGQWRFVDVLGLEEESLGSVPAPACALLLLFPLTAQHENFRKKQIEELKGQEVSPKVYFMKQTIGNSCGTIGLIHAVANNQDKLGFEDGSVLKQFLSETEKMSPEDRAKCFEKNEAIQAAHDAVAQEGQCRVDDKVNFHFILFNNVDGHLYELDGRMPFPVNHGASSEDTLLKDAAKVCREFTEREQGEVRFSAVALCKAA
# How it was run: as §1
# UCHL3 = target: T4, UCHL3 (UniProt P15374)
# T4 sequence (whole entry): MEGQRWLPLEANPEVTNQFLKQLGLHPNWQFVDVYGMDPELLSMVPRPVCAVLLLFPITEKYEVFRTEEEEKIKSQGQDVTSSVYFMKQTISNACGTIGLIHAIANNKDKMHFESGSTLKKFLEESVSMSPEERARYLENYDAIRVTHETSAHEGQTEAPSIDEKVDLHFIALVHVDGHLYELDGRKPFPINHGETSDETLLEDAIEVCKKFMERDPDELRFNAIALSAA
# How it was run: as §1
# UCHL5 = target: T5, UCHL5 (UniProt Q9Y5K5)
# T5 sequence (whole entry): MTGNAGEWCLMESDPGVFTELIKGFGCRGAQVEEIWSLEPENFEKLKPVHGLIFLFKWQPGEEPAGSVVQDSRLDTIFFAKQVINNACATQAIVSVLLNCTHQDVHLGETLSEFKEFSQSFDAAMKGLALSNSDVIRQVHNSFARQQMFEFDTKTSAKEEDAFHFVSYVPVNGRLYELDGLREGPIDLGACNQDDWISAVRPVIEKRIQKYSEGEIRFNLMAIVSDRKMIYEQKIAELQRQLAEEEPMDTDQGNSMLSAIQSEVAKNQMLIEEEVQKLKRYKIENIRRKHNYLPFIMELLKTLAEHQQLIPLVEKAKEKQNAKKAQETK
# How it was run: as §1
# USP10 = USP10 (UniProt Q14694)
# Sequence of USP10 (Q14694 whole entry): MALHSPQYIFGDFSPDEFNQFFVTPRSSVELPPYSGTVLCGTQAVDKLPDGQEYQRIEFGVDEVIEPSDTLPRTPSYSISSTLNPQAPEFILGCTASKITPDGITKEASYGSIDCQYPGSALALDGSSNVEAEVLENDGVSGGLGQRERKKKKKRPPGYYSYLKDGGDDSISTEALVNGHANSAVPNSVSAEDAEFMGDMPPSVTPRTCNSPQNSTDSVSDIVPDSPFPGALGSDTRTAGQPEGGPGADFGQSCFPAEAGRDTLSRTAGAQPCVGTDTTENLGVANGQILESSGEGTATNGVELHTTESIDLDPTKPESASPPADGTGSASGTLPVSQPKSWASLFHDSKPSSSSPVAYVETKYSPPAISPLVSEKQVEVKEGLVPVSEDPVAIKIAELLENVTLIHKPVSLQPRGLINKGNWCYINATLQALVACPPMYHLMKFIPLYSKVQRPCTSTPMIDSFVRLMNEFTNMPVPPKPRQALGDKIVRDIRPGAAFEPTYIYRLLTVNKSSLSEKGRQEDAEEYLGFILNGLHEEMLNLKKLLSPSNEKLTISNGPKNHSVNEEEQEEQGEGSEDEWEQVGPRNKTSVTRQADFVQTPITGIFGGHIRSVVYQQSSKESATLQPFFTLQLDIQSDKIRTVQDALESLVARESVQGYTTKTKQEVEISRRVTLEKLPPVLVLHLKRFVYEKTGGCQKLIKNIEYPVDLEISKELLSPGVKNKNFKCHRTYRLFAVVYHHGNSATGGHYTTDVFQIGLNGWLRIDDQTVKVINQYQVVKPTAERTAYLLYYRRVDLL
# How it was run: as §1
# USP15 = target: T6, USP15 (UniProt Q9Y4E8)
# T6 sequence (whole entry): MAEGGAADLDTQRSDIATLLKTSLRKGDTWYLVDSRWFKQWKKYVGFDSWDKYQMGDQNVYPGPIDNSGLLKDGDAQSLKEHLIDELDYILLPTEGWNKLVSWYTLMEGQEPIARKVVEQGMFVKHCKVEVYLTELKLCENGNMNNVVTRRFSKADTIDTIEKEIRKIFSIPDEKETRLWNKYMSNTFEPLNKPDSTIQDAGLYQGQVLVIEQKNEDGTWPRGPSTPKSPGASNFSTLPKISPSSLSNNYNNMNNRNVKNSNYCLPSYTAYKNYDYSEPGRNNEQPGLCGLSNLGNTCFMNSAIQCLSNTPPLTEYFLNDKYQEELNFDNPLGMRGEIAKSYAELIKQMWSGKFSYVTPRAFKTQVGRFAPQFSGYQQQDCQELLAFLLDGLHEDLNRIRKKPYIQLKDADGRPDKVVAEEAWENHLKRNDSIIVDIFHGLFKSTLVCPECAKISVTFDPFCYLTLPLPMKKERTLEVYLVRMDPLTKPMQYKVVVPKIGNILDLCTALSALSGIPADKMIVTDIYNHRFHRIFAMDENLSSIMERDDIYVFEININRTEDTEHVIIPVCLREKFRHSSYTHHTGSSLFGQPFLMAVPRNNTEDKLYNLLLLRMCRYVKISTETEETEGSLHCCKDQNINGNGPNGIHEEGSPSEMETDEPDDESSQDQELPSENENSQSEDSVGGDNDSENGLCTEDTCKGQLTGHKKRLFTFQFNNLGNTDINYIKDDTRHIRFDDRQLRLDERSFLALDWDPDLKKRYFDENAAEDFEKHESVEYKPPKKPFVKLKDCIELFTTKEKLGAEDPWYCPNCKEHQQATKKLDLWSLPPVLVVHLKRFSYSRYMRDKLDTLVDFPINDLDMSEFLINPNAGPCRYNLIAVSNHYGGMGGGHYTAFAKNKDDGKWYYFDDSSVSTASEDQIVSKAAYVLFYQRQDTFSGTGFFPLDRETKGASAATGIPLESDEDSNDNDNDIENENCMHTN
# How it was run: as §1
structure (smiles),measurement,setting,value
CS(=O)(=O)c1ccc(CNC(=O)CCl)cc1,log2 ratio of Biotin-Ahx-Ub-VS probe labelling,OTUD6B,-0.168
same,log2 ratio of Biotin-Ahx-Ub-VS probe labelling,OTUD7B,-0.575
same,log2 ratio of Biotin-Ahx-Ub-VS probe labelling,PRPF8,-0.126
same,log2 ratio of Biotin-Ahx-Ub-VS probe labelling,PSMD7,-0.155
same,log2 ratio of Biotin-Ahx-Ub-VS probe labelling,UCHL1,-1.33 (active)
same,log2 ratio of Biotin-Ahx-Ub-VS probe labelling,UCHL3,0.301
same,log2 ratio of Biotin-Ahx-Ub-VS probe labelling,UCHL5,-0.165
same,log2 ratio of Biotin-Ahx-Ub-VS probe labelling,USP10,-0.141
same,log2 ratio of Biotin-Ahx-Ub-VS probe labelling,USP15,-0.268
